Measured values from PubChem BioAssay AID1159506 (National Center for Advancing Translational Sciences (NCATS), 2015).
The full ranking holds about 59,000 sequences; the median of the read-out is about -0.00055, and the lowest 2% start at about -2. Only a selection was taken, and the lowest values are over-represented in it overall.

assay: Identification of proteins required for the processing of the EWS-FLI1 nascent transcript; details: TC32 Ewing sarcoma NR0B1-luc vs CMV-luc (EWS-FLI1 target promoter against control promoter), 48 h; screened at 20 nM (by protocol);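 note: robust z of luciferase light less the median z of siRNAs with the same seed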
Method: Ewing sarcoma (ES) cells depend on the EWS-FLI1 fusion transcription factor for cell survival. Using an assay of EWS-FLI1 activity and genome-wide siRNA screening we have identified proteins required for the processing of the EWS-FLI1 nascent transcript. Parallel genome-wide siRNA-mediated RNAi screens were conducted in Ewing sarcoma TC32 cell lines expressing a luciferase (luc) reporter protein driven by either the promoter of the EWS-FLI1 target gene NR0B1 (TC32-NR0B1-luc) or the CMV promoter (TC32-CMV-luc). Luciferase activity was assessed 48 hours post siRNA-transfection.
Twenty microl of serum-free media containing Lipofectamine RNAiMax (0.05 microl) was added to wells containing siRNA (0.8 pmol). Lipid and siRNA were allowed to complex for 45 min at ambient temperature before addition of 600 cells in RPMI-1640, 20% FBS to yield final transfection mixtures containing 20 nM siRNA in RPMI-1640, 10% FBS. Luciferase expression was measured using OneGlo (Promega, Madison, WI). The genome-wide screening campaign was conducted using Ambion's human genome library version 4.1 (Ambion, Austin TX). This library targets approximately 21000 human genes, three siRNAs per gene. Each siRNA is arrayed in an individual well of a 384-well plate. Parallel transfections were conducted in TC32-NR0B1-luc and TC32-CMV-luc cell lines and luciferase expression (OneGlo, Promega) was assayed 48 h later on a PerkinElmer Envision 2104 Multilabel plate reader (PerkinElmer, Waltham, MA). Qiagen's AllStars Negative control was incorporated on all screening plates for normalization (16 wells per plate). Qiagen, Germantown, MDsiGL4 was incorporated as a positive transfection control (16 wells per plate) on all plates. […] The raw luciferase data for the NR0B1- and CMV-luc screens were normalized and z-score-MAD transformed using standard methods (Chung et al., 2008). The miRNA-like seed sequence of every siRNA was determined and the median z-score for all siRNA sequences with the same seed sequence was calculated. This z-score was subtracted from the z-score associated with each siRNA with that seed sequence to generate a seed-adjusted z-score value (Z) that was used when the results for the three siRNAs corresponding to each gene were compared (Marine et al., 2012)

Sequence | seed-corrected z-score
UACUAUGUCUUCAAGAUCC against CD99L2 | 0.481
UUUCGAAGUUGCAUGGUUG against KDM5D | -0.291
AUAGAUAUGUUCACAAGUG against UNC119B | 0.327
UAGUGUAAACAAGAAGUUG against ABHD10 | 0.996
UUAGUGAUAUUCUUGACAG against PSMD5 | 0.816
UCAGGGUAUUUGGUGAGGG against KCTD1 | -0.632
UGCUGUUCUGUGCUGUUCC against ARID5A | -2.31
AUUCGAACAACAUUUCUUC against ANOS1 | -0.592
UAAGGCUUUAGUGAGCUCU against FXN | 0.805
AUGGGUAAGAUGUAUGUUG against ZFAND1 | -0.296
UCAAGUAAACUAGUCGUUU against VKORC1L1 | -0.26
UCCAAGGUCAGUGUGAUCC against ZDHHC23 | 0.574
AUCCUUAAUGUAACUAUUG against C12orf60 | 0.108
UAUGUACUUCAGGCGCCUG against SLC35A2 | 0.271
UAAGACUCAAAGUUCCCAG against LOC642502 | -0.393
UAUCUUGCUGGUGUGUGUG against MAX | -0.878
UGUACAGAGAGGGCAUGUG against BAIAP2L2 | -1.82
UCCCUGGUAAAGUAUAGUC against EGFEM1P | -1.34
AAAGAGGUGAUAGAGCACG against PAQR4 | -1.03
UUAGAUUGCACAAUCCUGU against DMRTC1 | 0.235
UGAGUUGCAGUCCUCCACG against C9orf173 | -2.17
AGCAGGAUAAAAACGAUCU against TMC4 | 0.756
UACAUGCUCCGCACAGUCC against NOTCH1 | -0.17

Sequence | seed-corrected z-score
GUUGUGACCUGUCACGAUG against CTU1 | -1.99
UUUACGUCGUUCUUCUUCC against TXLNG | 0.0162
UAGACAUACAUUGAACUCC against SPINK6 | 1.21
GAUUUCUUCAGGUGCUCCU against PDLIM7 | -0.372
GUUGGUAACAGGGUCAUUU against RXRG | -0.41
UACCAGCUCACUGACAUGG against OR8B4 | 0.0124
UCUCCUAUAGGACCUGUGC against MGAM | -0.17
AUUUAUUCCGGACACGUGG against GLI4 | -2.01
UCGGUAACAAAAAUUAGUG against RNF217 | 0.42
UGGAUAAUCAGGAUGGUCC against AKR1C4 | -0.343
UCAGGGUAUUCAUUGGUGC against INCA1 | -3.45
UUCCGGUAGAAGAUGAGCC against SHMT2 | 0.314
AUGGUCUUCACUCUUGUGC against CCR9 | -3.14
UAUGUGGUUAGUCCGUGUG against GTF3C1 | 0.362
AUAUCUAUAAUACCCUCCG against APIP | 0.416
UCAGGUUCUUUGUCUGACC against IRS1 | -1.53
UUGACCAUCAAGUAUUAGC against WDR47 | -10.6
AACCGUUUCAUAAACUCCC against MCMBP | 0.188
AUACCUGCUAAUGUCAUCC against ERCC6 | -3.8
UAGGGUACAUCGUAGGGAG against MYO15A | -0.369
UUGUCUAGAAGAAUUGUCG against TTC3 | -0.75
UCAAUGAUCUCGAUGAUGA against PLEC | -0.0712
UGCUAAAAUAGUCGCAUCC against LOC727919 | -0.265

Sequence | seed-corrected z-score
AAAGGUGCAGAAGUUCUGU against LOC646484 | -1.37
UCCGUUUCCAUAAUUACAG against SCUBE1 | -0.917
UUUAUAGUCAAUGGUAUUG against TAF1D | -0.19
UACUUUACAACAUAUGGGC against STK3 | -0.0972
UUGAAGACCACGUACAUGG against SLC35D3 | -0.373
UUCCUCAAAACUGCAGACU against LOC729451 | -0.00746
UAGCGGGUCUCAUCAAAGC against HGFAC | 1.53
UCAGAGACCAGCUGUUUCU against IGSF23 | -0.0662
AUAGUUGCCGGUGCUCACC against PICK1 | -3.04
UUCUCGUCUAGUUUGCAUC against SH3RF3 | 0.155
UUUACGAAGUUUUUGAUAG against EML1 | -0.287
UUUCGGAAAUCUAGGCUGG against KANSL1 | 1.62
UCUCUGCUCAAUGUUUUCU against LBH | -2.25
AUCGUGCUCGCUUGGAUCC against LOC729083 | -0.203
UUCUCCUUCAUCAAGUUCA against S100A7L2 | 0.705
UUACUUCAAAACGGUAUCC against ASB17 | -9.19
UUCCAUAUUACCGAGGUCC against ALCAM | 0.291
AUAUGUGCAGUCUUCUCCC against LINC00200 | -0.44
UUUCCUUCUGCUCUCGUGC against RCAN3 | 0.855
UAAGAACCCACAGUAUUGA against FBLN2 | 0.31
UCGUUGUAUAAUUUUGCCC against WDR17 | -1.13
UACAUCUAAUUCACAGUUC against F9 | 0.676
UAUGCAUAAACGGUCUUCA against SH3BGR | -0.25

Sequence | seed-corrected z-score
UGCCCAAAUAGAAUUCUGU against RPL35A | -0.216
UGUAUUAUGACCUUCGCUC against MORC4 | -0.441
AAUGUAUCAAGUAUGUCGG against C16orf62 | -2.25
UAGACGUGCACGAACACGC against MOB3A | -0.135
UUUCAUUCGGUGAAAGUCC against MTFR1L | -0.547
AAAGAUCAAAUCUGAUUCC against MRPL19 | -0.8
UACCCAAUAAAGGUCUACC against LMO2 | 0.642
UAAGGGUCAAUGCAGUAGU against ZAR1L | -0.414
AACCGAGUCAGAAUGGUGC against SDC1 | 0.384
UGCGGAUACAGAUCACUCC against WDR87 | -2.28
UGCAGUUUGACGGUGCCUC against TMEM204 | -0.467
UCGUAGGCAAGGUAAGUAG against MUCL1 | -0.0888
UUCAGCUAUAAAGUAAAGC against IL18 | -13
AAUGGUGUUGCUCUUCUCC against ZNF23 | 1.51
UCUCGUUCAGUUAUCUGCC against HECW2 | 0.826
UGGAAUAUGACUCUUUGCC against STRA8 | -0.991
UGCUUUAACUGGAUACAUC against NPHP1 | -2.27
UCUUCUUUAGUCUUCCUGC against STMND1 | -1.04
UAGGAUUACAGCAAUCAUC against 11-Mar | 0.0159
ACUCGAAGCAUCUCGAUGG against HAS3 | -0.313
UGCGAUUGAAUAUUCUACG against CSRNP3 | -2.35
UGCUCUAGCACAGUGUUCC against CCDC87 | -2.86
UGCAUGAAUAGAGUCGGCG against RAB22A | -0.347

Sequence | seed-corrected z-score
AUUGCAGUCACGAUGAUGG against OR52I2 | -1.16
UGGGUUCUCAGGAACGGGU against PNKD | 1.76
UGAAGGAAGAAUCGUCGCC against PTHLH | -0.782
UGCUCUGUAAUCACGGGCU against WARSP1 | -1.94
AUCUAUUAUGGUUUCGAUC against BAZ1B | -0.12
UGUCGUAUCUCUCUUCAUC against TNNI3 | -0.115
UUCGGCACCAUUCACAGAG against FAM57A | 0.0703
UACGAUCAUUGCACUGUCC against FBN1 | -0.21
UAUGAGGUAAAGUGGGAAG against LCE2A | -2.17
UUCCCAUACCCUAUGGUCG against KCNK10 | -0.13
UUAAGACAUAUCCUGGUGC against YY1AP1 | -2.26
UUUCAUAGAUUAGCACUCC against PRKACB | -0.257
AAAAGUAUUACAAAAAGUG against MYOD1 | -0.532
UAGGGCGCAAGGGUAUGUG against SPDYE3 | -0.136
UUUCUUCCCAGGUGUCUUG against PTHLH | -2.12
AUUGCAAAAGUAGAUUUAC against RPL26P30 | 0.181
UUCACUCUCAAACUGGUCC against CNOT3 | -0.499
AGAUCUAUUACUUCCAGGG against LRRC34 | -3.45
AAACUAAUGAAAUAGUGCC against GPR39 | -0.0661
UUGGGAUUAACACUUGUGA against LINC00851 | -2.42
UCAGGGCAUAGAUAAGUGG against OR10W1 | -2.86
UAUGCUUUCAAAAGAGUCC against ETS1 | -1.16
UACACUAGCAGUGACCAUG against MBOAT1 | 0.0459

Sequence | seed-corrected z-score
UUCAAAGUAUCGUUCUUUC against PANX3 | 1.35
AAACUACCCAAUUGUAAUC against OR9A4 | 0.66
UUGCUAUCCAUGUAUAGCC against SLITRK1 | 0.475
UGGGUAGUUAGACUUGAUC against ZNF160 | -2.52
UUGCAGAGCAUGUGAGUCC against KRTAP13-3 | -0.281
UAAAGAUGCAGAUAAUAAC against NMUR1 | 0.231
ACUGGAAUAAGACCGGCUG against EMCN | -0.0798
UAGAUCACCAAGCCCUUCC against EFNB1 | -0.0268
UCUCUUUCCUCUGCGUGCG against GDF7 | -2.92
UUGUAGUACAUUAACCUUG against ANKRD26 | 0.963
UACCGGGAUACAUGCAUGC against KIAA1551 | -2.73
UUUGUGCCCUGCGUUUAUC against KCND3 | -0.731
AAUAGGUGUAAGUCCGUGC against NR5A2 | -2.54
UAACUAUAGUGGUUAGGUC against IL7R | -0.304
AUGUUGCCCACGUCCUUGG against RABIF | -3.06
AAUUUGUUCACGUAAACUU against POU3F2 | 0.623
UUCUGAGCAGGUUCUACUG against SGOL1 | -2.98
UCACUUAGCAGGCUCUCUG against DDIT4L | -0.677
AACGAUUUUAUCCAAAAUG against FBXO25 | 0.881
